Results published in the OligoGym collection.

target: JDP2; test: pooled miR-30 sensor sort-seq; sequence = guide strand; conditions: shRNA
Note: reference of the scale not given here.

Row | Sequence | sensor-assay potency score (higher = more potent)
1 | TCTTCTTGTTCCGGCATCGGGC | -0.866
2 | TTTATACTGTATCACATCGAGT | -0.987
3 | TTTCATTCTGAGTTCCATCCTC | 0.428
4 | TATCTGTTCATAACAAACAAAC | -1.71
5 | TAAACATTCGGTGAGTATGTGC | -0.401
6 | TATACTGTATCACATCGAGTGA | -0.648
7 | TAGCTCACTTTTCACGGGCTGG | -0.699
8 | TTTCCTTCGCTCCTCTTCCTCA | -0.612
9 | ATAACAAACAAACCATAGCATA | -1.75
10 | TTTGGTTGCAACTCATGGCTTT | 0.0923
11 | TTAGGAGTTACACACAACGGCC | -1.56
12 | TACTGTATCACATCGAGTGATT | -0.618

target: JMJD1C; test: as above; conditions: shRNA

Row | Sequence | sensor-assay potency score (higher = more potent)
13 | TAGTCTTGAAGTCTTCTCCTGA | 0.704
14 | TTTACATTTATCTTGGAGGTTT | -0.435
15 | TTTATCTCTAGAACTCTTCCTT | 0.72
16 | TATCTTGTCAACATCTTTCCCA | 0.56
17 | ATTGACAGAACTTATCACCTAT | 0.441
18 | ATCTATTCTAACTACTCCGTTT | -1.09
19 | TTCAATTTTAAAACAACTGTTT | -0.691
20 | TTAACTTGTTATCTGTGCCTAC | 0.548
21 | TATCTCTAGAACTCTTCCTTTC | -0.557

target: JMJD8; test: as above; conditions: shRNA

Row | Sequence | sensor-assay potency score (higher = more potent)
22 | TACTGCTGCACGAACTCCGCGT | -0.255
23 | TACAGCACCTCACCAGCCCGGA | -0.942
24 | TATACATAGTTTATGTTCCTGG | -0.256
25 | TTATTGACGCATTCATCTCTGA | -0.0992
26 | TAGATCACTTCTGAGTACCCGG | -0.223
27 | TACGACCGTAGATCACTTCTGA | 0.324
28 | TAGGAGTAGGTGTTGGCGGTGC | 0.392
29 | TTGAGCGTAGCATGCCACCAGC | -0.983
30 | TTGTGGTAGGAGTAGGTGTTGG | -1.22
31 | TATCTGTGTAATAAAATCCGTG | -0.911
32 | TAGCATGCCACCAGCGGTCGGG | -0.51
33 | TTTGTGGTAGGAGTAGGTGTTG | -1.04

target: JOSD1; test: as above; conditions: shRNA

Row | Sequence | sensor-assay potency score (higher = more potent)
34 | ATCTCTTGCAGCGTATCCCGGG | -0.409
35 | TTGGAGTCGAGGTTGTAGTAGG | -0.655
36 | TTGTGAGGTGTCACCATGGTGT | -0.922
37 | TTGAGTTTGGAGTCGAGGTTGT | 0.206
38 | TTCCTGAGCTCGCTCTCGCCTC | -1.09
